Data on eight sequences can be found in publication PMC7862700, “An all-to-all approach to the identification of sequence-specific readers for epigenetic DNA modifications on cytosine”.

Common to all, as to assay: DAPPL (digital affinity profiling via proximity ligation, sequencing); 10 mM Tris-HCl pH 7.5, 50 mM NaCl, 1 mM DTT, 4% glycerol, room temperature, 30 min; GST-TFs on glutathione beads, 16-mer random dsDNA library, 0.1% formaldehyde crosslink after washing; high values mean tight binding
Common to all, as to settings: protein: recombinant; tags: N-terminal GST; dsDNA, one strand shown

Assay [1] addresses T1, FLI1 (Homo sapiens, UniProt Q01543 1-452).
T1 sequence: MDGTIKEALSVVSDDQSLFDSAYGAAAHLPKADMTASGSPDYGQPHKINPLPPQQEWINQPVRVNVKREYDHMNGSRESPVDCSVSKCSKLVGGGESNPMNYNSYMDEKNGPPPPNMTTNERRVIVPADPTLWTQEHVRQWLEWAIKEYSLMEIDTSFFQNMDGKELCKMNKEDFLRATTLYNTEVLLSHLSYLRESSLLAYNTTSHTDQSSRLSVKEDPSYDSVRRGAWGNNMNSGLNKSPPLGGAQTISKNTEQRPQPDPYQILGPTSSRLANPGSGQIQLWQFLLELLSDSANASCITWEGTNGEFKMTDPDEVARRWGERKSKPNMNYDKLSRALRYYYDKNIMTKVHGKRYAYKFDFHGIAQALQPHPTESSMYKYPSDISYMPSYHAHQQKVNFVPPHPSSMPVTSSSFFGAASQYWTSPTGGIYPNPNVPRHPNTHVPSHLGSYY
In short, it runs like this:
(§1)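 Beads coated with glutathione captured GST-fused human transcription factors that had been expressed in yeast, and the factors were then given DNA barcodes and pooled with a tag-only sample. The pools were incubated with 200 nmole of a random double-stranded 16-mer DNA library in Tris/NaCl/DTT/glycerol buffer for 30 min at room temperature, washed, crosslinked with 0.1% formaldehyde and proximity-ligated with BsaI/T4 ligase at 37 °C for 1 h. PCR amplification and Illumina NextSeq500 sequencing came last. Binding signal is each hexamer's read frequency for a factor divided by its frequency for the tag-only sample.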

The target in assay [2] is T2, ELK1 (Homo sapiens, UniProt P19419 1-428).
T2 sequence: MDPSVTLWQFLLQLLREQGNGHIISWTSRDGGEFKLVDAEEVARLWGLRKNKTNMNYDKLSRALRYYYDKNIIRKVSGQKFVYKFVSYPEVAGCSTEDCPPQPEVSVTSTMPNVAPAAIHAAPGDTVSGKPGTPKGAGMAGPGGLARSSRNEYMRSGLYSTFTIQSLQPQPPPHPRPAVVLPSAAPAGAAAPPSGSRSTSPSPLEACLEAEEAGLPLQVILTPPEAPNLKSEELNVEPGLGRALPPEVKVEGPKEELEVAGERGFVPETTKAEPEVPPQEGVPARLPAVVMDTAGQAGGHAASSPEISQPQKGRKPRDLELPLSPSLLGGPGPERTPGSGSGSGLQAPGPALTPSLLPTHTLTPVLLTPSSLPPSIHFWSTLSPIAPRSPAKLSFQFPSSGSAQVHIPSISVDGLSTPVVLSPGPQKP
The essentials: as §1

Assay [3] has as its target T3, GABPA (Homo sapiens, UniProt Q06546 1-454).
T3 sequence: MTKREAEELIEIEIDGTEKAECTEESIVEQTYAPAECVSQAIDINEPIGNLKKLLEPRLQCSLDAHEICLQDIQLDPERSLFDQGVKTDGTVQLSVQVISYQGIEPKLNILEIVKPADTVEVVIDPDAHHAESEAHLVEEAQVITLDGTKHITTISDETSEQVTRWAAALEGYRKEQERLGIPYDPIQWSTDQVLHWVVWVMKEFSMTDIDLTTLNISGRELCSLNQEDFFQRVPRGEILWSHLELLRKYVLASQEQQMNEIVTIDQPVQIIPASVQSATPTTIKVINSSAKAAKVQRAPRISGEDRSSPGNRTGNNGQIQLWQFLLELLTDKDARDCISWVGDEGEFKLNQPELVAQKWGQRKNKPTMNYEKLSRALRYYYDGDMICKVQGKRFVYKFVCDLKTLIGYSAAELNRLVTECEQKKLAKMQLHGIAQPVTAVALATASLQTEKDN
In short, it runs like this:
as §1

Assay [4] addresses T4, ERG (Homo sapiens, UniProt P11308 1-479).
T4 sequence: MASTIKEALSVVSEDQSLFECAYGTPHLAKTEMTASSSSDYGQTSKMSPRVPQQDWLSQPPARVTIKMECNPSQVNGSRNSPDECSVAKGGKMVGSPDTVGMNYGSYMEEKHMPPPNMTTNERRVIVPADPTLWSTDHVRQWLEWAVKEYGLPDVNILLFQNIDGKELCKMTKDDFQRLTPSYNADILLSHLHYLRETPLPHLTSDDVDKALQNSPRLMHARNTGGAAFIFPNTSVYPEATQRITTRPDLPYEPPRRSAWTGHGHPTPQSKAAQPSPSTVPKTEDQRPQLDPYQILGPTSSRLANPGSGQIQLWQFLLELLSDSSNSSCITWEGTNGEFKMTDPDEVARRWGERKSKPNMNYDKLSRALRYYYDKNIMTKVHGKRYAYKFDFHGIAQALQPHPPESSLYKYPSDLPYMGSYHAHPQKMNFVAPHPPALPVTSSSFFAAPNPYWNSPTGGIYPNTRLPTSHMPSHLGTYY
In short, it runs like this: as §1

The target of assay [5] is ELF1 (Homo sapiens, UniProt P32519 1-619). The essentials: as §1
Chain of ELF1 (P32519 whole entry): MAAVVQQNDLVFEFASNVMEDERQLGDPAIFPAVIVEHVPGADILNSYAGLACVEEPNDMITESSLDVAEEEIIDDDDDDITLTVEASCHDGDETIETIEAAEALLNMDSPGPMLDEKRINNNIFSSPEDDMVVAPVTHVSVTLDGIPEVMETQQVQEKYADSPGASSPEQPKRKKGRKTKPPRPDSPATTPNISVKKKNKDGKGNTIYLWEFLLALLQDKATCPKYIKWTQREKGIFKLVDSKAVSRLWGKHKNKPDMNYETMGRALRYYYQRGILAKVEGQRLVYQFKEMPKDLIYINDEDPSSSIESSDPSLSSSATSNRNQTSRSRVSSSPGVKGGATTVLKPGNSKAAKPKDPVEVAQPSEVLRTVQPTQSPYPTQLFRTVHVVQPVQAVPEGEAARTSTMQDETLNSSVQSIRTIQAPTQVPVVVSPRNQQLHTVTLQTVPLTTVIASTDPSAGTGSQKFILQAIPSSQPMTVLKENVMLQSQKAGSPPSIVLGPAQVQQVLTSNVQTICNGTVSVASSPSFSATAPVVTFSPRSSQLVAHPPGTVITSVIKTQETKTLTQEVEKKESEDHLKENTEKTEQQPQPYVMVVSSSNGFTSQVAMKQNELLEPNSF
Assay [6] addresses T5, EHF (Homo sapiens, UniProt Q9NZC4 1-300).
T5 sequence: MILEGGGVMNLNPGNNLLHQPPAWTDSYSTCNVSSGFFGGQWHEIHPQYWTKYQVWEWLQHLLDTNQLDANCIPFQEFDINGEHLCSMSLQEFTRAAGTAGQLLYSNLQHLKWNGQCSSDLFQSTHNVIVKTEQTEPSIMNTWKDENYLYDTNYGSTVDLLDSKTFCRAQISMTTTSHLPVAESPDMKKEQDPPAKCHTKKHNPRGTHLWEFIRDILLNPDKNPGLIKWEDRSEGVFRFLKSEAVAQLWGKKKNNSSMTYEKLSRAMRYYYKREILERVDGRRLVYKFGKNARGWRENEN
In short, it runs like this:
as §1

Assay [7] has as its target SPI1 (Homo sapiens, UniProt P17947 1-270). In short, it runs like this:
as §1

Assay [8] addresses SPIB (Homo sapiens, UniProt Q01892 1-262). The essentials: as §1
Assay [9] deals with T6, ELK3 (Homo sapiens, UniProt P41970 1-407).
T6 sequence: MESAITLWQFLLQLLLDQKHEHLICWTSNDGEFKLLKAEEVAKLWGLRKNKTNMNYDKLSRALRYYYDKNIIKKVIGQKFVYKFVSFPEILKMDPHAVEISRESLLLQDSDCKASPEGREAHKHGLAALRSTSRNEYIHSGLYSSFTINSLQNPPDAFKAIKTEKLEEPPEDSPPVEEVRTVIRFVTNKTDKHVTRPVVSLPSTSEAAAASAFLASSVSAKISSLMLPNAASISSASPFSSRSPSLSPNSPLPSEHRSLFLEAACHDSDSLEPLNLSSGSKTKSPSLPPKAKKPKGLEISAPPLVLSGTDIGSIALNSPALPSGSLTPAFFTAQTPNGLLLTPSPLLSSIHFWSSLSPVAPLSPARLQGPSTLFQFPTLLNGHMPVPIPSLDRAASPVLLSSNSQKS
In short, it runs like this:
as §1

Chain of SPIB (Q01892 whole entry): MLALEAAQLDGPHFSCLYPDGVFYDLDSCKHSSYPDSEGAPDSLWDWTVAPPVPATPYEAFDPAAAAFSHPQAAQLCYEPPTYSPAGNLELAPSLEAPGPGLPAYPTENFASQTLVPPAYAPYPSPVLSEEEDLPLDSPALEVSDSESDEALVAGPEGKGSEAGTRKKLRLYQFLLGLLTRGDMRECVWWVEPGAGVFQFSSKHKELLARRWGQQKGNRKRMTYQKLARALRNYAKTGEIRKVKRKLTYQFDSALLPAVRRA

Consider TGGCTA, for which the binding signal in [1] was 1.15 fold enrichment (6-mer frequency, TF over GST control); in assay [2], 1.23 fold enrichment (6-mer frequency, TF over GST control); in [3] it was 1.24 fold enrichment (6-mer frequency, TF over GST control); in assay [4], 1.17 fold enrichment (6-mer frequency, TF over GST control); in [5] it was 1.22 fold enrichment (6-mer frequency, TF over GST control); in assay [6] it was 1.19 fold enrichment (6-mer frequency, TF over GST control). For the same sequence, the binding signal in [7] was 1.2 fold enrichment (6-mer frequency, TF over GST control); in assay [8], 1.31 fold enrichment (6-mer frequency, TF over GST control); in assay [9], 1.14 fold enrichment (6-mer frequency, TF over GST control).
On to TCTAGC, for which the binding signal in assay [1] is 1.31 fold enrichment (6-mer frequency, TF over GST control); in assay [2], 1.34 fold enrichment (6-mer frequency, TF over GST control); in [3], 1.24 fold enrichment (6-mer frequency, TF over GST control); in assay [4] it was 1.32 fold enrichment (6-mer frequency, TF over GST control); in assay [5], 1.35 fold enrichment (6-mer frequency, TF over GST control); in [6] it was 1.38 fold enrichment (6-mer frequency, TF over GST control). Moreover, the binding signal in assay [7] is 1.21 fold enrichment (6-mer frequency, TF over GST control); in assay [8] it was 1.19 fold enrichment (6-mer frequency, TF over GST control); in [9], 1.44 fold enrichment (6-mer frequency, TF over GST control).
For CCGTCT, the binding signal in assay [1] was 1.41 fold enrichment (6-mer frequency, TF over GST control); in [2], 1.32 fold enrichment (6-mer frequency, TF over GST control); in assay [3], 1.43 fold enrichment (6-mer frequency, TF over GST control); in assay [4], 1.28 fold enrichment (6-mer frequency, TF over GST control); in assay [5], 1.46 fold enrichment (6-mer frequency, TF over GST control); in assay [6], 1.34 fold enrichment (6-mer frequency, TF over GST control). Further, the binding signal in [7] is 1.43 fold enrichment (6-mer frequency, TF over GST control); in [8], 1.45 fold enrichment (6-mer frequency, TF over GST control); in assay [9], 1.36 fold enrichment (6-mer frequency, TF over GST control).
AAGCCT: the binding signal is 1.21 fold enrichment (6-mer frequency, TF over GST control) in [1]; 1.22 fold enrichment (6-mer frequency, TF over GST control) in assay [2]; 1.24 fold enrichment (6-mer frequency, TF over GST control) in assay [3]; 1.21 fold enrichment (6-mer frequency, TF over GST control) in assay [4]; 1.25 fold enrichment (6-mer frequency, TF over GST control) in assay [5]; 1.16 fold enrichment (6-mer frequency, TF over GST control) in assay [6]. Further, the binding signal in assay [7] was 1.14 fold enrichment (6-mer frequency, TF over GST control); in [8], 1.22 fold enrichment (6-mer frequency, TF over GST control); in assay [9] it was 1.25 fold enrichment (6-mer frequency, TF over GST control).
With TATCGA, the binding signal in [1] was 1.36 fold enrichment (6-mer frequency, TF over GST control); in [2], 1.28 fold enrichment (6-mer frequency, TF over GST control); in assay [3], 1.32 fold enrichment (6-mer frequency, TF over GST control); in [4], 1.36 fold enrichment (6-mer frequency, TF over GST control); in assay [5], 1.36 fold enrichment (6-mer frequency, TF over GST control); in assay [6] it was 1.35 fold enrichment (6-mer frequency, TF over GST control). The binding signal in assay [7] was 1.34 fold enrichment (6-mer frequency, TF over GST control); in assay [8], 1.25 fold enrichment (6-mer frequency, TF over GST control); in [9] it was 1.34 fold enrichment (6-mer frequency, TF over GST control).
Consider AAACGC, for which the binding signal in [1] is 1.24 fold enrichment (6-mer frequency, TF over GST control); in assay [2] it was 1.17 fold enrichment (6-mer frequency, TF over GST control); in assay [3] it was 1.28 fold enrichment (6-mer frequency, TF over GST control); in assay [4] it was 1.34 fold enrichment (6-mer frequency, TF over GST control); in assay [5], 1.27 fold enrichment (6-mer frequency, TF over GST control); in [6], 1.25 fold enrichment (6-mer frequency, TF over GST control). The binding signal in assay [7] is 1.22 fold enrichment (6-mer frequency, TF over GST control); in assay [8] it was 1.22 fold enrichment (6-mer frequency, TF over GST control); in [9], 1.15 fold enrichment (6-mer frequency, TF over GST control).
For the sequence ATAACC, the binding signal in assay [1] was 1.21 fold enrichment (6-mer frequency, TF over GST control); in assay [2] it was 1.27 fold enrichment (6-mer frequency, TF over GST control); in assay [3], 1.22 fold enrichment (6-mer frequency, TF over GST control); in assay [4], 1.13 fold enrichment (6-mer frequency, TF over GST control); in [5], 1.23 fold enrichment (6-mer frequency, TF over GST control); in [6], 1.15 fold enrichment (6-mer frequency, TF over GST control). The binding signal was 1.06 fold enrichment (6-mer frequency, TF over GST control) in [7]; 1.25 fold enrichment (6-mer frequency, TF over GST control) in [8]; 1.37 fold enrichment (6-mer frequency, TF over GST control) in assay [9].
As to TTGCTT, the binding signal is 1.32 fold enrichment (6-mer frequency, TF over GST control) in [1]; 1.15 fold enrichment (6-mer frequency, TF over GST control) in assay [2]; 1.36 fold enrichment (6-mer frequency, TF over GST control) in assay [3]; 1.3 fold enrichment (6-mer frequency, TF over GST control) in [4]; 1.21 fold enrichment (6-mer frequency, TF over GST control) in [5]; 1.2 fold enrichment (6-mer frequency, TF over GST control) in [6]. Also, the binding signal is 1.29 fold enrichment (6-mer frequency, TF over GST control) in assay [7]; 1.35 fold enrichment (6-mer frequency, TF over GST control) in [8]; 1.26 fold enrichment (6-mer frequency, TF over GST control) in assay [9].
